Experimental data: the supplement of paper PMC8728848
About 410 targets per protein were measured; listed, in parts, are those with the strongest signals and a random draw of the rest.

What was measured:
Test in all cases: glycan array binding signal (z-score within array); higher = stronger binding
Conditions in all cases: glycan notation: IUPAC condensed, linker removed
[1] = molecular target: Fuc(a1-2)Gal(b1-3)GalNAc(a1-3)[Fuc(a1-2)]Gal(b1-4)Glc
Summary of the method: (§1)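 From the Consortium for Functional Glycomics database, 3228 arrays were curated, keeping only those whose protein sequence was available. Binding is given as a within-array Z-score averaged across arrays sharing a protein sequence and across linkers. Negative Z-scores can be read as non-binding.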

[2] = molecular target: Fuc(a1-2)Gal(b1-3)GalNAc(b1-4)[Neu5Ac(a2-3)]Gal(b1-4)Glc
Summary of the method: as §1

[3] = molecular target: Fuc(a1-2)Gal(b1-3)GlcNAc
Summary of the method: as §1

[4] = molecular target: Fuc(a1-2)Gal(b1-3)GlcNAc(b1-3)GalNAc
Summary of the method: as §1

[5] = molecular target: Fuc(a1-2)Gal(b1-4)GlcNAc(b1-2)[Fuc(a1-2)Gal(b1-4)GlcNAc(b1-4)]Man(a1-3)[Fuc(a1-2)Gal(b1-4)GlcNAc(b1-2)Man(a1-6)]Man(b1-4)GlcNAc(b1-4)GlcNAc
Summary of the method: as §1

[6] = molecular target: Fuc(a1-2)Gal(b1-4)GlcNAc6S
Summary of the method: as §1

[7] = molecular target: Fuc(a1-2)Gal(b1-4)[Fuc(a1-3)]GlcNAc(b1-2)[Fuc(a1-2)Gal(b1-4)[Fuc(a1-3)]GlcNAc(b1-4)]Man(a1-3)[Fuc(a1-2)Gal(b1-4)[Fuc(a1-3)]GlcNAc(b1-2)Man(a1-6)]Man(b1-4)GlcNAc(b1-4)GlcNAc
Summary of the method: as §1

[8] = molecular target: Fuc(a1-2)[Gal(a1-3)]Gal(b1-4)GlcNAc(b1-2)Man(a1-3)[Fuc(a1-2)[Gal(a1-3)]Gal(b1-4)GlcNAc(b1-2)Man(a1-6)]Man(b1-4)GlcNAc(b1-4)GlcNAc
Summary of the method: as §1

[9] = molecular target: Fuc(a1-2)[GalNAc(a1-3)]Gal(b1-3)GalNAc(a1-3)[Fuc(a1-2)]Gal(b1-4)GlcNAc
Summary of the method: as §1

[10] = molecular target: Fuc(a1-2)[GalNAc(b1-3)]Gal
Summary of the method: as §1

[11] = molecular target: Fuc(a1-3)[Gal(b1-4)]GlcNAc(b1-3)GalNAc
Summary of the method: as §1

[12] = molecular target: Fuc(a1-3)[Gal(b1-4)]GlcNAc(b1-4)Gal(b1-4)[Fuc(a1-3)]GlcNAc(b1-4)Gal(b1-4)[Fuc(a1-3)]GlcNAc
Summary of the method: as §1

[13] = molecular target: Fuc(a1-3)[Gal(b1-4)]GlcNAc(b1-6)[Gal(b1-3)GlcNAc(b1-3)]Gal(b1-4)Glc
Summary of the method: as §1

[14] = molecular target: Fuc(b1-3)GlcNAc
Summary of the method: as §1

[15] = molecular target: Gal(a1-3)Fuc(a1-2)Gal(b1-4)GlcNAc(b1-3)[Gal(a1-3)Fuc(a1-2)Gal(b1-4)GlcNAc(b1-6)]GalNAc
Summary of the method: as §1

[16] = molecular target: Gal(b1-3)Gal
Summary of the method: as §1

[17] = molecular target: Gal(b1-3)[Fuc(a1-4)]GlcNAc(b1-3)Gal(b1-4)GlcNAc
Summary of the method: as §1

[18] = molecular target: Gal(b1-4)GalNAc(a1-3)[Fuc(a1-2)]Gal(b1-4)GlcNAc
Summary of the method: as §1

[19] = molecular target: Gal(b1-4)GlcNAc(b1-2)Man(a1-3)[Man(a1-6)]Man(b1-4)GlcNAc(b1-4)GlcNAc
Summary of the method: as §1

[20] = molecular target: Gal(b1-4)GlcNAc(b1-3)Gal(b1-4)GlcNAc(b1-3)Gal(b1-4)GlcNAc
Summary of the method: as §1

[21] = molecular target: Gal(b1-4)GlcNAc(b1-3)Gal(b1-4)[Fuc(a1-3)GlcNAc(b1-6)]Gal(b1-4)Glc
Summary of the method: as §1

[22] = molecular target: Gal(b1-4)GlcNAc(b1-6)GalNAc
Summary of the method: as §1

[23] = molecular target: Gal4S6S(b1-4)GlcNAc
Summary of the method: as §1

[24] = molecular target: GalNAc(b1-3)Gal
Summary of the method: as §1

[25] = molecular target: GlcNAc(b1-3)Gal(b1-4)GlcNAc
Summary of the method: as §1

[26] = molecular target: GlcNAc(b1-3)Man
Summary of the method: as §1

[27] = molecular target: Kdn(a2-3)Gal(b1-3)GlcNAc
Summary of the method: as §1

[28] = molecular target: Man(a1-2)Man(a1-2)Man(a1-6)[Man(a1-3)]Man
Summary of the method: as §1

[29] = molecular target: Man(a1-2)Man(a1-3)[Man(a1-2)Man(a1-6)]Man(a1-6)[Man(a1-2)Man(a1-2)Man(a1-3)]Man
Summary of the method: as §1

[30] = molecular target: Man(a1-2)Man(a1-6)[Man(a1-3)]Man(a1-6)[Man(a1-2)Man(a1-2)Man(a1-3)]Man
Summary of the method: as §1

[31] = molecular target: Man(a1-2)Man(a1-6)[Man(a1-3)]Man(a1-6)[Man(a1-2)Man(a1-2)Man(a1-3)]Man(b1-4)GlcNAc(b1-4)GlcNAc
Summary of the method: as §1

[32] = molecular target: Man(a1-3)[Man(a1-6)]Man
Summary of the method: as §1

[33] = molecular target: Man(a1-3)[Man(a1-6)]Man(a1-6)[Man(a1-2)Man(a1-3)]Man(b1-4)GlcNAc(b1-4)GlcNAc
Summary of the method: as §1

[34] = molecular target: Man(a1-3)[Man(a1-6)]Man(a1-6)[Man(a1-3)]Man
Summary of the method: as §1

[35] = molecular target: Man(a1-3)[Man(a1-6)]Man(a1-6)[Man(a1-3)]Man(b1-4)GlcNAc(b1-4)GlcNAc
Summary of the method: as §1

[36] = molecular target: Neu5Ac(a2-3)Gal(b1-3)GalNAc(b1-4)[Neu5Ac(a2-8)Neu5Ac(a2-3)]Gal(b1-4)Glc
Summary of the method: as §1

[37] = molecular target: Neu5Ac(a2-3)Gal(b1-4)Glc
Summary of the method: as §1

[38] = molecular target: Neu5Ac(a2-3)Gal(b1-4)[Fuc(a1-3)]GlcNAc6S
Summary of the method: as §1

[39] = molecular target: Neu5Ac(b2-6)Gal(b1-4)GlcNAc
Summary of the method: as §1

[40] = molecular target: Neu5Gc(a2-3)Gal(b1-4)[Fuc(a1-3)]GlcNAc
Summary of the method: as §1

[41] = molecular target: Man(a1-3)[Man(a1-6)]Man(b1-4)GlcNAc(b1-4)[Fuc(a1-6)]GlcNAc
Summary of the method: as §1

[42] = molecular target: Neu5Ac(a2-3)Gal(b1-3)GlcNAc(b1-2)Man(a1-3)[GlcNAc(b1-4)][Neu5Ac(a2-3)Gal(b1-3)GlcNAc(b1-2)Man(a1-6)]Man(b1-4)GlcNAc(b1-4)GlcNAc
Summary of the method: as §1

[43] = molecular target: Neu5Ac(a2-3)Gal(b1-3)[Fuc(a1-4)]GlcNAc(b1-3)Gal(b1-3)[Fuc(a1-4)]GlcNAc
Summary of the method: as §1

[44] = molecular target: Neu5Ac(a2-3)Gal(b1-3)[Neu5Ac(a2-6)]GalNAc
Summary of the method: as §1

[45] = molecular target: Neu5Ac(a2-3)Gal(b1-4)GlcNAc(b1-3)Gal(b1-4)[Fuc(a1-3)]GlcNAc
Summary of the method: as §1

[46] = molecular target: Neu5Ac(a2-6)Gal(b1-4)GlcNAc(b1-3)GalNAc
Summary of the method: as §1

[47] = molecular target: Neu5Ac(a2-6)GlcNAc(b1-4)GlcNAc
Summary of the method: as §1

[48] = molecular target: Neu5Gc(a2-3)Gal(b1-4)GlcNAc
Summary of the method: as §1

B1: BC2L-D C-terminal domain (Burkholderia cenocepacia), Q39MQ9_BURS3 (protein)
chain: LVIVDAVTLLSAYPEASRDPAAPTVIDGRHLYVVSPGDAAQLGHNDSRLFTGLSPGDQLHLRETALALRAEVSVLFIRFALKDAGIVAPIELEVRDAATAVPDADDLLHPSCRPLKDHYWRSDVLAAGATTCTADFAVCDRDGTVSGYFRWETSIEIAGSQPDTKQPGFKPSSDRNGNFSLPPNTAFKAIFYANAADRQDLKLFIDDAPEPAATFVGNSEDGVRLFTLNSKGGKIRIEASANGRQSATDARLAPLSAGDTVWLGWLGAEDGADADYNDGIVILQWPIT
- glycan array binding signal (z-score) [1]: -0.158
- glycan array binding signal (z-score) [2]: 0.376
- glycan array binding signal (z-score) [3]: 0.536
- glycan array binding signal (z-score) [4]: -0.16
- glycan array binding signal (z-score) [5]: -0.137
- glycan array binding signal (z-score) [6]: 0.114
- glycan array binding signal (z-score) [7]: -0.147
- glycan array binding signal (z-score) [8]: -0.167
- glycan array binding signal (z-score) [9]: -0.169
- glycan array binding signal (z-score) [10]: -0.242
- glycan array binding signal (z-score) [11]: -0.164
- glycan array binding signal (z-score) [12]: 0.024
- glycan array binding signal (z-score) [13]: -0.165
- glycan array binding signal (z-score) [14]: -0.241
- glycan array binding signal (z-score) [15]: -0.159
- glycan array binding signal (z-score) [16]: -0.242
- glycan array binding signal (z-score) [17]: -0.137
- glycan array binding signal (z-score) [18]: -0.242
- glycan array binding signal (z-score) [19]: 0.676
- glycan array binding signal (z-score) [20]: -0.242
- glycan array binding signal (z-score) [21]: -0.165
- glycan array binding signal (z-score) [22]: -0.2
- glycan array binding signal (z-score) [23]: -0.243
- glycan array binding signal (z-score) [24]: -0.243
- glycan array binding signal (z-score) [25]: -0.241
- glycan array binding signal (z-score) [26]: -0.243
- glycan array binding signal (z-score) [27]: -0.242
- glycan array binding signal (z-score) [28]: 5.14
- glycan array binding signal (z-score) [29]: 4.23
- glycan array binding signal (z-score) [30]: 5.62
- glycan array binding signal (z-score) [31]: 6.24
- glycan array binding signal (z-score) [32]: 4.31
- glycan array binding signal (z-score) [33]: 6.86
- glycan array binding signal (z-score) [34]: 5.02
- glycan array binding signal (z-score) [35]: 3.67
- glycan array binding signal (z-score) [36]: -0.154
- glycan array binding signal (z-score) [37]: -0.248
- glycan array binding signal (z-score) [38]: -0.244
- glycan array binding signal (z-score) [39]: -0.248
- glycan array binding signal (z-score) [40]: -0.236

B2: StcE (Escherichia coli), O82882.2 (protein)
chain: ADNNSAIYFNTSQPINDLQGSLAAEVKFAQSQILPAHPKEGDSQPHLTSLRKSLLLVRPVKADDKTPVQVEARDDNNKILGTLTLYPPSSLPDTIYHLDGVPEGGIDFTPHNGTKKIINTVAEVNKLSDASGSSIHSHLTNNALVEIHTANGRWVRDIYLPQGPDLEGKMVRFVSSAGYSSTVFYGDRKVTLSVGNTLLFKYVNGQWFRSGELENNRITYAQHIWSAELPAHWIVPGLNLVIKQGNLSGRLNDIKIGAPGELLLHTIDIGMLTTPRDRFDFAKDKEAHREYFQTIPVSRMIVNNYAPLHLKEVMLPTGELLTDMDPGNGGWHSGTMRQRIGKELVSHGIDNANYGLNSTAGLGENSHPYVVAQLAAHNSRGNYANGIQVHGGSGGGGIVTLDSTLGNEFSHEVGHNYGLGHYVDGFKGSVHRSAENNNSTWGWDGDKKRFIPNFYPSQTNEKSCLNNQCQEPFDGHKFGFDAMAGGSPFSAANRFTMYTPNSSAIIQRFFENKAVFDSRSSTGFSKWNADTQEMEPYEHTIDRAEQITASVNELSESKMAELMAEYAVVKVHMWNGNWTRNIYIPTASADNRGSILTINHEAGYNSYLFINGDEKVVSQGYKKSFVSDGQFWKERDVVDTREARKPEQFGVPVTTLVGYYDPEGTLSSYIYPAMYGAYGFTYSDDSQNLSDNDCQLQVDTKEGQLRFRLANHRANNTVMNKFHINVPTESQPTQATLVCNNKILDTKSLTPAPEGLTYTVNGQALPAKENEGCIVSVNSGKRYCLPVGQRSGYSLPDWIVGQEVYVDSGAKAKVLLSDWDNLSYNRIGEFVGNVNPADMKKVKAWNGQYLDFSKPRSMRVVYK
- glycan array binding signal (z-score) [30]: -0.148
- glycan array binding signal (z-score) [35]: -0.198
- glycan array binding signal (z-score) [41]: -0.049
- glycan array binding signal (z-score) [42]: -0.142
- glycan array binding signal (z-score) [43]: 4.08
- glycan array binding signal (z-score) [44]: 8.93
- glycan array binding signal (z-score) [45]: -0.162
- glycan array binding signal (z-score) [38]: 2.84
- glycan array binding signal (z-score) [46]: 2.78
- glycan array binding signal (z-score) [47]: -0.156
- glycan array binding signal (z-score) [48]: -0.113
